This passage reports outcome, Potency and activation results from PubChem BioAssay (NCATS).

“And” between values parts separate entries of the source, which are not always exact repeats. Equal entries are not always repeated. Results filed as inconclusive are left out. Entries that show only a call come without a potency. A structure can be active in one record and inactive in another. The source made the active and inactive calls. Unless noted, calls follow the shape of the dose curve; as a rule, active = well fitted curve in the direction sought with a large enough effect; inconclusive = small, poorly fitted or top-dose-only effect, or another doubt; inactive = no such curve, though single readings can be large; an effect the other way counts as inactive or inconclusive.

In assay [1] the target is Guanine nucleotide-binding protein G(i) subunit alpha-1 (Homo sapiens) (UniProt P63096). Nature of the assay: qHTS Assay for Inhibitors of RGS12 GoLoco Motif Activity (Green Fluorophore) (AID 879).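 Also: negative values mean loss of peptide binding seen as reduced polarization.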 The essentials: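 Fluorescence polarization assay: 50 nM Gαi1 with 10 nM FITC-labeled RGS12 GoLoco peptide in 10 mM Tris pH 7.5, 150 mM NaCl, 0.1 mM GDP, 0.05% NP40, 10 min at room temperature with compound.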
Background: In qHTS, concentration-response curves come from the screen itself.

The target in assay [2] is Cytochrome P450 3A4 (Homo sapiens) (UniProt P08684). Nature of the assay: qHTS Assay for Inhibitors and Substrates of Cytochrome P450 3A4 (AID 884). Also: nearly all actives have a fitted effect of over 50% in size. Also: potency is read from the fitted curve at half-maximal effect. The gist of the method: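 20 nM human CYP3A4 with 25 uM Luciferin-PPXE (at KM) in 200 mM KPO4, preincubated 10 min with compound; NADPH regeneration started a 60 min RT reaction. Luciferin detected by luminescence, normalized to 57 uM ketoconazole as full inhibition.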

A short description of assay [3]: qHTS Assay for Identification of Small Molecule Antagonists for NFkB Signaling Pathway (AID 895; active = well fitted inhibition curve with a large enough effect in the signal ratio, with a control signal flat, not every such curve was filed as active; the % refers to the signal ratio). The gist of the method:
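Beta-lactamase reporter read-out (460 and 530 nm emission ratio, 405 nm excitation, 2 hrs substrate loading RT) after 5 hr stimulation with 10 pM TNF alpha in compound-treated NFkB-bla ME-180 cells in low-serum medium.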

Assay [4] has as its target Cytochrome P450 3A4 (Homo sapiens) (UniProt P08684). Nature of the assay: qHTS Assay for Activators of Cytochrome P450 3A4 (AID 885). Also: nearly all actives have a fitted effect of over 65% in size. The gist of the method:
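Signal was normalized against complete inhibition by 57 uM ketoconazole. The reaction used 20nM CYP3A4 with 25uM Luciferin-PPXE, 10-min compound preincubation and a 60-min NADPH-supported step at RT.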

Assay [5] concerns the target Cytochrome P450 2C19 (Homo sapiens) (UniProt P33261). Description: qHTS Assay for Inhibitors and Substrates of Cytochrome P450 2C19 (AID 899). Also: nearly all actives have a fitted effect of over 60% in size. Also: potency is read from the fitted curve at half-maximal effect. The essentials:
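Luminescence readout of luciferin formed from 10uM Luciferin-H EGE (KM level) by 5 nM CYP2C19 in 50mM KPO4. 60 min NADPH-driven reaction at 37C after 10 min compound preincubation; data scaled to 57uM ketoconazole inhibition.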

Assay [6] can be described thus: Confirmation and Secondary Assay for Modulators of Hemoglobin Beta Chain Splicing at IVS2 654 locus (AID 910).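 Also: HeLa cells stably carrying EGFP split by mutant beta-globin IVS2-654 intron; per-well total GFP intensity by laser scanning cytometry after 2-day treatment.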 The essentials:
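Readout: per-well total peak green fluorescence (488 nm ex, 500–520 nm em) from objects 5–250 µm, reflecting correct splicing of an EGFP-654 reporter. Compounds were applied for 2 days at 37 °C to overnight-plated HeLa EGFP-654 cells; controls were DMSO and 500 nM IVS2-654 PNA.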

The target of assay [7] is Cytochrome P450 2D6 (Homo sapiens) (UniProt P10635). Description: qHTS Assay for Inhibitors and Substrates of Cytochrome P450 2D6 (AID 891). Also: nearly all actives have a fitted effect of over 60% in size. Also: potency is read from the fitted curve at half-maximal effect. The essentials:
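Human CYP2D6 (5 nM) with 30 uM Luciferin-ME EGE (at Km) in 100 mM KPO4, compound preincubated 10 min, then NADPH regeneration system for 60 min at room temperature. Luciferin read by luminescence; normalized to 1.43 uM quinidine.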

Assay [8] is described as follows: qHTS Assay for Identification of Small Molecule Agonists for Hypoxia Response Element Signaling Pathway (AID 914; active = well fitted activation curve with a large enough effect in the signal ratio, with a control signal flat, not every such curve was filed as active; the % refers to the signal ratio). The settings on record: ME-180 (cervical carcinoma) HRE-bla reporter, beta-lactamase ratio, CoCl2, 17 h; stronger effect = higher value. The gist of the method: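 Reporter activity (beta-lactamase, CCF4 460nm/530nm ratio) in HRE-bla ME-180 cells is recorded after 17 h compound exposure with EC50 CoCl2 at 37 degrees Celsius. AC50 values come from titration data.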

Assay [9] concerns the target Cytochrome P450 2C9 (Homo sapiens) (UniProt P11712). Description: qHTS Assay for Inhibitors and Substrates of Cytochrome P450 2C9 (AID 883). Also: nearly all actives have a fitted effect of over 60% in size. Also: potency is read from the fitted curve at half-maximal effect. The essentials: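 Luminescent read-out of deoxyluciferin hydroxylation, normalized to 57uM sulphaphenazole (AC100). Reaction: 10nM enzyme, 100uM Luciferin-H (equal to KM), 25mM KPO4, 10 min compound preincubation, then 60 min with NADPH regeneration, both at 37C.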

Cytochrome P450 2D6 (Homo sapiens), sequence (P10635 whole entry, looked up): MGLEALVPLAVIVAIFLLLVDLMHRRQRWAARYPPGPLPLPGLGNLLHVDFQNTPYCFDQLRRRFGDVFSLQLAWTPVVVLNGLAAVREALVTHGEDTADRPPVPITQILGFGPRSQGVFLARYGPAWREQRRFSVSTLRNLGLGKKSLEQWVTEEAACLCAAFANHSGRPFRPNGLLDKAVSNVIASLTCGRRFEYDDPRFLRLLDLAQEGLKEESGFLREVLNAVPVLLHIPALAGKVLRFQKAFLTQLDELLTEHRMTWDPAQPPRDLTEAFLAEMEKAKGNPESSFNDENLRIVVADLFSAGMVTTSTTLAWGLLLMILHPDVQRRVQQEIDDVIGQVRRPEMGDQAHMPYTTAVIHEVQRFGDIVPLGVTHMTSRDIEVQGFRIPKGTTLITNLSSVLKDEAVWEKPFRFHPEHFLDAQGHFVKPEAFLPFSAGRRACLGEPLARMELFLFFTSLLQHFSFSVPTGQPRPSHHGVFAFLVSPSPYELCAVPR
Cytochrome P450 2C9 (Homo sapiens), sequence (P11712 whole entry, looked up): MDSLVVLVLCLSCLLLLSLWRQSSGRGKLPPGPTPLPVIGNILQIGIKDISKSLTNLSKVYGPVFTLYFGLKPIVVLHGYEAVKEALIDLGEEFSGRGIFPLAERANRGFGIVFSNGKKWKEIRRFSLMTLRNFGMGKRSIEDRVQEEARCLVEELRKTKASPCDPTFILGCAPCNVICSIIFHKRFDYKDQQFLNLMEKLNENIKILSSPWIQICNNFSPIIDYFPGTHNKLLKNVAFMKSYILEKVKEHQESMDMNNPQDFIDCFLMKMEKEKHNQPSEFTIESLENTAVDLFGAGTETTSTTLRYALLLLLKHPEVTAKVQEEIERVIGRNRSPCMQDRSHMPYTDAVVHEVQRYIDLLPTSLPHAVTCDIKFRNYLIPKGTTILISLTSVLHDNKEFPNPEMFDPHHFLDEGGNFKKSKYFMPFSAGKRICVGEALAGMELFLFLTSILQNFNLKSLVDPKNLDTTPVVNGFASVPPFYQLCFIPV
Cytochrome P450 2C19 (Homo sapiens), sequence (P33261 whole entry, looked up): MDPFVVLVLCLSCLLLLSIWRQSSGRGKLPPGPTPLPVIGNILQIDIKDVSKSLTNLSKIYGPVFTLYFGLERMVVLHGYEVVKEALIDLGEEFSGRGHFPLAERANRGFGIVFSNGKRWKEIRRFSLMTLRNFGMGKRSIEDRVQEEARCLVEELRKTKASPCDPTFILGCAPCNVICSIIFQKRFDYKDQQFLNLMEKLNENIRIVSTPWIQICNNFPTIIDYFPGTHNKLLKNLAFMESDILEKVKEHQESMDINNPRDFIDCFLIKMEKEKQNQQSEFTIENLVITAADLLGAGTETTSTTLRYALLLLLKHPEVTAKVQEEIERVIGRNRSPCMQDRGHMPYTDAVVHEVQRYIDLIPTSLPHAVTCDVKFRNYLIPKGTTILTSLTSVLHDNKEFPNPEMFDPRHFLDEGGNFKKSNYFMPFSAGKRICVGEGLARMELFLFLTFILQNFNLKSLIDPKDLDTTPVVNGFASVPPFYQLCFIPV
Guanine nucleotide-binding protein G(i) subunit alpha-1 (Homo sapiens), sequence (P63096 whole entry, looked up): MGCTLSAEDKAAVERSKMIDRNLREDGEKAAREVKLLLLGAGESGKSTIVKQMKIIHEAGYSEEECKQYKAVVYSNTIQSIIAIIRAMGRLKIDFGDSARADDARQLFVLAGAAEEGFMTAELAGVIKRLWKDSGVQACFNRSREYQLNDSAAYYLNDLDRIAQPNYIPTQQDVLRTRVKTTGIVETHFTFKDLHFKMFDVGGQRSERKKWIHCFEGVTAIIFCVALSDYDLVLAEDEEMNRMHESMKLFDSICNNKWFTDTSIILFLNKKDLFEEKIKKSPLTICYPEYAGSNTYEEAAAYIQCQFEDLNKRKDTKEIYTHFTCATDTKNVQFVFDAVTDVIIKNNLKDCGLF
Cytochrome P450 3A4 (Homo sapiens), sequence (P08684 whole entry, looked up): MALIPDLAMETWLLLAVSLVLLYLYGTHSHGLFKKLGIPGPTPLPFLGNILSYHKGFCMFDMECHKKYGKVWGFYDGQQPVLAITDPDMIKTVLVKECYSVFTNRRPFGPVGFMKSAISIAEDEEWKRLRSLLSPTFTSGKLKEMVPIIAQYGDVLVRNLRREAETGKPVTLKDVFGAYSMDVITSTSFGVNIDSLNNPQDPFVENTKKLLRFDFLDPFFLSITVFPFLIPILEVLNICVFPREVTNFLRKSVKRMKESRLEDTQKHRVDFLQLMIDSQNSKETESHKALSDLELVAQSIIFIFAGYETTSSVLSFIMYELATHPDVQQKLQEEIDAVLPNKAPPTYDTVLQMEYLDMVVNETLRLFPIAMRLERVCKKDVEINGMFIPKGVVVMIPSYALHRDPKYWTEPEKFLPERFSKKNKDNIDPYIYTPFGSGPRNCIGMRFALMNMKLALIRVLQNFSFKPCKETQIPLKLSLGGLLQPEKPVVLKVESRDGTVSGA

Take `O=C(O)[C@@H]1C[C@@H](C(=O)O)N1`: the compound was called inactive in assay [1]. In addition, the Potency entry in [2] and in assay [3] was “inactive” throughout.

Take `COc1ccccc1CNCCCCCCNCCCCCCCCNCCCCCCNCc1ccccc1OC`: the result in assay [1] was inactive. Further, the Potency result in assay [4] and in assay [3] was “inactive” throughout.

Take `CC(C)(C=O)Cc1cc(C(C)(C)C)c(O)c(C(C)(C)C)c1`: the result in [1] was inactive. Moreover, the Potency entry in assay [4] and in assay [5] was “inactive” throughout.

`CCCCCCCC/C=C\CCCCCCCC(=O)NCCO`: the outcome in [1] was inactive. In assay [4], the Potency entry was “inactive”.

`COc1ccc(/C=C/C(=O)Nc2ccccc2C(=O)O)cc1OC`: in assay [1], the call was inactive. Besides, the Potency entry in [4] is “inactive”.

Consider `CN(C)c1nc(N)c(C(=O)N=C(N)N)nc1Cl`, for which the compound was classed as inactive in assay [1]. In addition, the Potency entry in assay [4] was “inactive”.

Take `COc1cc(OC)c(/C=C2/C(=O)Nc3ccccc32)c(OC)c1`: in assay [1], the compound was classed as inactive. In assay [3], the Potency result is “inactive”.

`NCCCS(=O)(=O)O`: the compound was called inactive in assay [1] and in [6].

On to `Cn1c(=O)c2[nH]c(-c3ccccc3)nc2n(C)c1=O`, for which the result in assay [1] was inactive. Moreover, the Potency entry in assay [3] is “inactive”.

For the compound `CCN1/C(=C/C(C)=O)Sc2ccc(OC)cc21`, the outcome in assay [1] was inactive. Besides, the Potency entry in assay [4] is “inactive”.

On to `CN(C)C(N)=NCCC[C@H](N)C(=O)O`, for which the result in [1] was inactive. Further, in assay [5], the Potency result was “inactive”.

With `Cc1cc(NC(=O)Nc2ccc3c(ccn3C)c2)sn1`, in assay [1], the call was inactive. The Potency entry in [4] and in [3] was “inactive” throughout. In addition, the Potency result in [5] is “inactive and 3.16 µM (active)”.

Consider `NCCSSCCN`, for which the result in assay [1] and in assay [6] was inactive. Also, the Potency entry in [2] and in assay [3] was “inactive” in each case.

As to `C[N+](C)(CCCCCC[N+](C)(C)CCCN1C(=O)c2cccc3cccc(c23)C1=O)CCCN1C(=O)c2cccc3cccc(c23)C1=O`, in [1], the outcome was inactive. The Potency result in assay [4] is “inactive”.

In the case of `Ic1ccc(N2CCN(Cc3c[nH]c4ncccc34)CC2)cc1`, the compound was called inactive in [1]. Moreover, in assay [4], the Potency result is “inactive”.

On to `O=c1[nH]c2cc(Cl)c(Cl)cc2[nH]c1=O`, for which the call in assay [1] and in assay [6] was inactive. For the same compound, the Potency entry in assay [3] was “inactive”.

In the case of `CN1[C@@H]2CC[C@H]1CC(OC(c1ccccc1)c1ccccc1)C2` (stereo partly drawn), the compound was called inactive in [1]. Further, the Potency in assay [7] was 2 µM (active) and 1.26 µM (active). For the same compound, in assay [8], the activation is 14.9% (inactive) and 19% (inactive).

For the compound `CN1CCc2cc(NC(=O)Nc3cccnc3)ccc21`, the compound was called inactive in assay [1]. Moreover, the Potency entry in [4] is “inactive”.

Take `NC[C@@H]1O[C@H](C23CC4CC(CC(C4)C2)C3)Cc2c1ccc(O)c2O`: in assay [1], the compound was called inactive. Moreover, the Potency entry in assay [4] was “inactive”.

As for `NC(N)=NC(=O)c1nc(Cl)c(N2CCCCCC2)nc1N`, the result in assay [1] and in assay [6] was inactive. Moreover, the Potency entry in assay [2] and in assay [3] was “inactive” in each case. Moreover, in assay [5], the Potency is 5.01 µM (active).

With `COC1=C(OC)C(=O)c2ccccc2C1=O`, the call in assay [1] was inactive. The Potency entry in [4] is “inactive”.

In the case of `C=C[C@@H]1CN2CC[C@@H]1C[C@H]2[C@H](O)c1ccnc2ccc(OC)cc12`, the Potency entry in [9] is “inactive”.

Regarding `N=C(N)N`, in [2], the Potency result was “inactive”. Further, the call in assay [6] was inactive.

Regarding `Oc1c(Br)cc(Br)c2cccnc12`, the Potency entry in [2] was “inactive”. Moreover, the call in [6] was inactive.

For the compound `CCC1C(=O)OCC1Cc1cncn1C` (stereo not drawn), the Potency in assay [5] was 7.94 µM (active).

For the compound `CCCSc1ccc2nc(NC(=O)OC)[nH]c2c1`, the compound was classed as inactive in assay [9], in assay [7], in [5] and in [6].

Turning to `CC(C(=O)O)c1ccc2c(c1)[nH]c1ccc(Cl)cc12` (stereo not drawn), in assay [2], the Potency entry is “inactive”. The outcome in assay [6] was inactive.

For the compound `CCCCC1C(=O)N(c2ccccc2)N(c2ccc(O)cc2)C1=O` (stereo not drawn), the compound was called inactive in assay [6].

In the case of `COc1cc(/C=C/C(=O)CC(=O)/C=C/c2ccc(O)c(OC)c2)ccc1O`, the Potency in assay [2] was 12.6 µM (active). Further, in [4], the Potency entry is “inactive”.

Take `Nc1cc(-c2ccncc2)c[nH]c1=O`: in [4], the Potency result is “inactive”. In addition, in assay [5], the Potency is 5.01 µM (active). In addition, the compound was called inactive in assay [6].

Consider `CN1C2CCC1CC(OC(=O)C(O)c1ccccc1)C2` (stereo not drawn), for which the compound was classed as inactive in assay [6].

As for `O=C(O)c1ccccc1Nc1cccc(C(F)(F)F)c1`, the Potency result in assay [2] was “inactive”. Further, in [6], the compound was classed as inactive.

With `Nc1nc(Cl)nc2c1ncn2[C@@H]1O[C@H](CO)[C@@H](O)[C@H]1O`, in assay [2], the Potency result was “inactive”. Further, the compound was called inactive in [6].

In the case of `CC1OC1P(=O)(O)O` (stereo not drawn), the outcome in assay [6] was inactive.

In the case of `O=C(/C=C/c1ccc(O)c(O)c1)OCCc1ccccc1`, the Potency entry in assay [4] was “inactive”. In addition, in assay [6], the compound was classed as inactive.

Consider `CCCCCCOc1ccccc1C(N)=O`, for which the result in assay [6] was inactive.

Turning to `Cc1ccc(C(=O)c2ccc(CC(=O)O)n2C)cc1`, in assay [2], the Potency entry was “inactive”. In assay [6], the call was inactive.

`N=C1N=C(N)c2cc3ccccc3cc21`: the Potency entry in [2] was “inactive”.

With `COc1cccc(OC)c1OCCNCC1COc2ccccc2O1` (stereo not drawn), the Potency in assay [2] is 3.16 µM (active). Further, the Potency result in assay [4] was “inactive”. The result in assay [6] was inactive.

As for `CC(N)C(=O)OC(C)(C)Cc1ccc(Cl)cc1` (stereo not drawn), the Potency result in assay [4] is “inactive”. In assay [6], the compound was classed as inactive.

In the case of `CN1CCc2cccc3c2C1Cc1ccc(O)c(O)c1-3` (stereo not drawn), in assay [6], the outcome was inactive.

Turning to `Cc1c(Nc2ncccc2C(=O)O)cccc1C(F)(F)F`, the Potency result in [2] is “inactive”. Moreover, in assay [6], the call was inactive.

As for `CC(C(=O)O)c1ccc(C(=O)c2cccs2)cc1` (stereo not drawn), in assay [2], the Potency result is “inactive”. For the same compound, the compound was called inactive in [6].

With `COc1cc(NC(C)CCCN)c2ncccc2c1` (stereo not drawn), in assay [6], the result was inactive.

For the compound `Cc1nc2sccn2c(=O)c1CCN1CCC(=C(c2ccccc2)c2ccc(F)cc2)CC1`, the figures for the Potency in assay [9] and in [7] were 31.6 µM (active) and 7.94 µM (active), respectively. Further, in assay [2], the Potency entry is “inactive”.
